The values that follow come from PubChem BioAssay (NCI).

Test [1] is described as follows: NCI Yeast Anticancer Drug Screen. Data for the rad50 strain (AID 155).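 Note: 0% = growth of vehicle-only cultures of the same strain.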 As to conditions: S. cerevisiae rad50 strain growth inhibition, hits give high values. In short, it runs like this:
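Genetically altered yeast (DNA repair pathway); compound treatment; growth inhibition vs vehicle ctrl.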

A short description of test [2]: NCI Yeast Anticancer Drug Screen. Data for the mec2-1 strain (AID 157). The note with it: S. cerevisiae mec2-1 strain, hits give high values. In short, it runs like this:
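Each compound was tested on mec2-1 yeast, a strain altered in DNA damage repair or cell cycle control. Growth inhibition is reported relative to vehicle.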

Test [3] is described as follows: NCI Yeast Anticancer Drug Screen. Data for the sgs1 mgt1 strain (AID 161).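 Note: 0% = growth of cultures given vehicle only.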 As to conditions: S. cerevisiae sgs1 mgt1 strain, hits give high values. In short, it runs like this: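 Genetically altered yeast, compound exposure, growth inhibition relative to vehicle.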
A short description of test [4]: NCI Yeast Anticancer Drug Screen. Data for the cln2 rad14 strain (AID 165).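 Note: 0% = growth equal to vehicle treated cultures.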 The note with it: S. cerevisiae cln2 rad14 strain, hits give high values. Summed up:
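Test compounds were added to cln2 rad14 yeast cultures; inhibition of growth was then determined by comparison with vehicle treatment.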

Test [5] is described as follows: NCI Yeast Anticancer Drug Screen. Data for the bub3 strain (AID 167). As to conditions: S. cerevisiae bub3 mutant strain, hits give high values. Summed up: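 Yeast carrying a defined mutation is treated with each compound, and growth is compared with that of vehicle-exposed cells to give inhibition.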
Test [6] is described as follows: NCI Yeast Anticancer Drug Screen. Data for the mlh1 rad18 strain (AID 175). The note with it: S. cerevisiae mlh1 rad18 strain growth inhibition, hits give high values. In short, it runs like this:
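Inhibition values reflect reduced growth of mutant yeast versus vehicle-treated controls following compound exposure; the mutations affect DNA damage repair.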

[7] abbreviates: at 5.0 µM (retest, dose inferred, filed as 0.5).
The mark [8] stands for this setting: at 50.0 µM (retest, dose inferred, filed as 5.0).

Each structure is given as a SMILES string. About 79,000 compounds went through this panel and 15% of them were active in at least one assay; those are over-represented in the sample as a whole. A number with no mark means an inactive call. Calls of active or inactive are those of the source. Cut-off read from the data, not from the text of the source: active = growth inhibition above about 70%; inactive = the rest. Where a SMILES comes first, the peptide text is derived from it. [ ]: non-standard residue; d: D form. ξ: configuration not given here. ξD = NC(CC(=O)O)C(=O)O

As to `CCCCCCCCCCCC[N+]1(CCCCCCCCCCCC)CCCC(C)C1` (stereo not given), the growth inhibition in test [1] (setting [7]) is 99% (active); in test [1] (setting [8]), 99% (active); in test [1] (at 50.0 µM) it was 88.8% (active); in test [2] (setting [7]) it was 100% (active); in test [2] (setting [8]) it was 94% (active); in test [2] (at 50.0 µM), 91.3% (active). Also, the growth inhibition is 100% (active) in test [3] (setting [7]); 99% (active) in test [3] (setting [8]); 91.1% (active) in test [3] (at 50.0 µM); 99% (active) in test [4] (setting [7]); 99% (active) in test [4] (setting [8]); 88.1% (active) in test [4] (at 50.0 µM). Further, the growth inhibition was 99% (active) in test [5] (setting [7]); 99% (active) in test [5] (setting [8]); 90% (active) in test [5] (at 50.0 µM); 99% (active) in test [6] (setting [7]); 99% (active) in test [6] (setting [8]); 88.7% (active) in test [6] (at 50.0 µM).
In the case of `S=c1[nH]c2cc(Cl)ccc2s1`, the growth inhibition in test [1] (setting [7]) was -21%; in test [1] (setting [8]), 64%; in test [1] (at 50.0 µM), 25.2%; in test [2] (setting [7]) it was -4%; in test [2] (setting [8]) it was 90% (active); in test [2] (at 50.0 µM), 42.2%. In addition, the growth inhibition in test [3] (setting [7]) is -6%; in test [3] (setting [8]), 95% (active); in test [3] (at 50.0 µM), 74.6% (active); in test [4] (setting [7]), -8%; in test [4] (setting [8]), 93% (active); in test [4] (at 50.0 µM), -2.15%. The growth inhibition in test [5] (setting [7]) is -28%; in test [5] (setting [8]) it was 16%; in test [5] (at 50.0 µM) it was -4.3%; in test [6] (setting [7]), -12%; in test [6] (setting [8]), 45%; in test [6] (at 50.0 µM), 42.9%.
In the case of `CCN(CC)CCNc1ccc([N+](=O)[O-])c2sc3ccccc3c(=O)c12`, the growth inhibition in test [1] (setting [7]) was 46%; in test [1] (setting [8]), 95% (active); in test [1] (at 50.0 µM), 86.2% (active); in test [2] (setting [7]) it was 13%; in test [2] (setting [8]), 85% (active); in test [2] (at 50.0 µM), 90.7% (active). Also, the growth inhibition in test [3] (setting [7]) was 19%; in test [3] (setting [8]), 84% (active); in test [3] (at 50.0 µM) it was 41.2%; in test [4] (setting [7]), 12%; in test [4] (setting [8]) it was 60%; in test [4] (at 50.0 µM) it was 20.5%. In addition, the growth inhibition in test [5] (setting [7]) was 27%; in test [5] (setting [8]) it was 98% (active); in test [5] (at 50.0 µM), 17.7%; in test [6] (setting [7]), 33%; in test [6] (setting [8]), 88% (active); in test [6] (at 50.0 µM), 90.3% (active).
Regarding `Fc1cccc(F)c1C1SCc2nc3cc4ccccc4cc3n21` (stereo not given), the growth inhibition in test [1] (setting [7]) is 35%; in test [1] (setting [8]), 83% (active); in test [1] (at 50.0 µM) it was 23.1%; in test [2] (setting [7]), 24%; in test [2] (setting [8]), 66%; in test [2] (at 50.0 µM), 56.3%. The growth inhibition in test [3] (setting [7]) is 23%; in test [3] (setting [8]), 47%; in test [3] (at 50.0 µM), 78.5% (active); in test [4] (setting [7]), 27%; in test [4] (setting [8]) it was 31%; in test [4] (at 50.0 µM), 80.1% (active). Further, the growth inhibition in test [5] (setting [7]) is 30%; in test [5] (setting [8]) it was 75% (active); in test [5] (at 50.0 µM), 80.2% (active); in test [6] (setting [7]) it was 28%; in test [6] (setting [8]), 75% (active); in test [6] (at 50.0 µM), 42.5%.
Turning to `COC(=O)C(=[N+]=[N-])C(=O)c1ccc([N+](=O)[O-])o1`, the growth inhibition in test [1] (setting [7]) was 32%; in test [1] (setting [8]), 98% (active); in test [1] (at 50.0 µM), 56.1%; in test [2] (setting [7]), 10%; in test [2] (setting [8]), 99% (active); in test [2] (at 50.0 µM) it was 55.5%. Also, the growth inhibition in test [3] (setting [7]) is 18%; in test [3] (setting [8]), 98% (active); in test [3] (at 50.0 µM), 51.8%; in test [4] (setting [7]) it was 8%; in test [4] (setting [8]) it was 99% (active); in test [4] (at 50.0 µM) it was 98.5% (active). The growth inhibition is 6% in test [5] (setting [7]); 99% (active) in test [5] (setting [8]); 48.5% in test [5] (at 50.0 µM); 25% in test [6] (setting [7]); 99% (active) in test [6] (setting [8]); 98.7% (active) in test [6] (at 50.0 µM).
On to `NCC(=O)NC(CC(=O)O)C(=O)O` (stereo not given) (H-Gly-[ξD]-OH), for which the growth inhibition was -1% in test [1] (setting [7]); 10% in test [1] (setting [8]); 12.7% in test [1] (at 50.0 µM); -6% in test [2] (setting [7]); -12% in test [2] (setting [8]); 9.15% in test [2] (at 50.0 µM). Moreover, the growth inhibition was -10% in test [3] (setting [7]); 20% in test [3] (setting [8]); 13.2% in test [3] (at 50.0 µM); -2% in test [4] (setting [7]); 14% in test [4] (setting [8]); 1.05% in test [4] (at 50.0 µM). The growth inhibition in test [5] (setting [7]) was 9%; in test [5] (setting [8]), 9%; in test [5] (at 50.0 µM), 8.05%; in test [6] (setting [7]) it was 8%; in test [6] (setting [8]), 16%; in test [6] (at 50.0 µM) it was 32.2%.
With `CCOC(=O)/C(=C\c1ccc2ccccc2c1)P(=O)(OCC)OCC`, the growth inhibition in test [1] (setting [7]) is -3%; in test [1] (setting [8]), 59%; in test [1] (at 50.0 µM) it was 78.2% (active); in test [2] (setting [7]), 3%; in test [2] (setting [8]), 81% (active); in test [2] (at 50.0 µM), 79.5% (active). For the same compound, the growth inhibition in test [3] (setting [7]) is 9%; in test [3] (setting [8]) it was 66%; in test [3] (at 50.0 µM), 72% (active); in test [4] (setting [7]), 30%; in test [4] (setting [8]) it was 69%; in test [4] (at 50.0 µM), 65.4%. Further, the growth inhibition is 29% in test [5] (setting [7]); 88% (active) in test [5] (setting [8]); 74% (active) in test [5] (at 50.0 µM); 17% in test [6] (setting [7]); 88% (active) in test [6] (setting [8]); 59.3% in test [6] (at 50.0 µM).
As to `O=C(O)c1ccc2c(c1)C(=O)c1ccccc1C2=O`, the growth inhibition in test [1] (setting [7]) is -1%; in test [1] (setting [8]), 33%; in test [1] (at 50.0 µM) it was 95.9% (active); in test [2] (setting [7]), -1%; in test [2] (setting [8]), 28%; in test [2] (at 50.0 µM) it was 99.3% (active). Besides, the growth inhibition in test [3] (setting [7]) is 3%; in test [3] (setting [8]), 26%; in test [3] (at 50.0 µM), 91.2% (active); in test [4] (setting [7]), -1%; in test [4] (setting [8]), 30%; in test [4] (at 50.0 µM) it was 14.2%. Besides, the growth inhibition in test [5] (setting [7]) is 1%; in test [5] (setting [8]), 31%; in test [5] (at 50.0 µM), 98.7% (active); in test [6] (setting [7]), -2%; in test [6] (setting [8]) it was 41%; in test [6] (at 50.0 µM), 96.5% (active).
`CN(C)c1ccc(/C=C/c2sc3ccc4ccccc4c3[n+]2C)cc1`: the growth inhibition in test [1] (setting [7]) is 97% (active); in test [1] (setting [8]), 96% (active); in test [1] (at 50.0 µM), 89.1% (active); in test [2] (setting [7]), 99% (active); in test [2] (setting [8]), 98% (active); in test [2] (at 50.0 µM) it was 89.7% (active). Moreover, the growth inhibition in test [3] (setting [7]) is 100% (active); in test [3] (setting [8]) it was 98% (active); in test [3] (at 50.0 µM) it was 90.2% (active); in test [4] (setting [7]), 99% (active); in test [4] (setting [8]) it was 97% (active); in test [4] (at 50.0 µM), 89.5% (active). The growth inhibition was 99% (active) in test [5] (setting [7]); 97% (active) in test [5] (setting [8]); 89.8% (active) in test [5] (at 50.0 µM); 98% (active) in test [6] (setting [7]); 97% (active) in test [6] (setting [8]); 89.2% (active) in test [6] (at 50.0 µM).
For the compound `O=C(Nc1ccc(Cl)c(Cl)c1)Nc1ccccc1O`, the growth inhibition is 5% in test [1] (setting [7]); 50% in test [1] (setting [8]); 46.2% in test [1] (at 50.0 µM); 6% in test [2] (setting [7]); 35% in test [2] (setting [8]); 39.9% in test [2] (at 50.0 µM). In addition, the growth inhibition is 0% in test [3] (setting [7]); 31% in test [3] (setting [8]); 48.8% in test [3] (at 50.0 µM); 12% in test [4] (setting [7]); 39% in test [4] (setting [8]); 53.3% in test [4] (at 50.0 µM). The growth inhibition in test [5] (setting [7]) is 46%; in test [5] (setting [8]), 78% (active); in test [5] (at 50.0 µM), 64%; in test [6] (setting [7]) it was 1%; in test [6] (setting [8]), 54%; in test [6] (at 50.0 µM), 76.2% (active).
